Assay [1] can be described thus: qHTS to identify inhibitors of the type 1 interferon - major histocompatibility complex class I in skeletal muscle: primary screen against the NCATS LOPAC collection (AID 1347405).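 Further: lytic HiBiT luminescence reporting HLA-B protein level.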 Further: potency means the concentration at half of the fitted maximal effect. An outline of the steps:
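Immortalized human C25cl48 myoblasts with HiBiT knocked into endogenous HLA-B*08:01 were stimulated with 4.0 ng/ml IFN-beta and given compounds in a 7-point, 1:4.3 titration from 46 uM final; after 24 hrs, lytic HiBiT luminescence was read.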
For orientation: In qHTS, concentration-response curves come from the screen itself.

A short description of assay [2]: Validation qHTS assay for inhibitors of Activation Induced Cytidine Deaminase (AID): UDG Counterscreen signal (AID 1347427). Further: potency means the concentration at half of the fitted maximal effect. An outline of the steps: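 Counterscreen read of UDG activity (2 U/mL, 4/3x) in the FRET deamination format with AID (1 uM, 4/3x), DJC20/DJC23 substrates (250 nM, 4x), 4 h at room temperature. NaOH stop, fluorescence at 560 ex/665 em.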
Assay [3] has as its target Single-stranded DNA cytosine deaminase (Homo sapiens) (UniProt Q9GZX7). Nature of the assay: Validation qHTS assay for inhibitors of Activation Induced Cytidine Deaminase (AID): AID signal (AID 1347429). An outline of the steps:
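AID and UDG were combined and compounds added at final up to 114 uM, then DJC20/DJC23 FRET substrate was added for 4 hr at room temperature. NaOH was then added for 30 min before fluorescence was read at 540/590 nm.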

Assay [4] in a line: Primary qHTS for inhibitors of La Crosse Virus (LACV) - induced cell death in SH-SY5Y cells (AID 1508616).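 Further: top concentration of the series differs between compounds; higher means more rescue of cells from virus-induced death.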 An outline of the steps:
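Luminescent ATP readout (ATPLite 1step, 5 min room temperature) measured rescue from LACV-induced death after 6 days of infection at 0.01 MOI; normalized to infected DMSO wells and uninfected DMSO wells.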

Assay [5] can be described thus: qHTS to identify inhibitors of the type 1 interferon - major histocompatibility complex class I in skeletal muscle: primary screen against the NCATS Pharmaceutical Collection (AID 1347407).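 Further: luminescence of HiBiT knocked into endogenous HLA-B as interferon-induced MHC class I level.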 The method, boiled down: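 Immortalized human myoblasts (C25cl48) with HiBiT knocked into endogenous HLA-B*08:01 were stimulated with 4 ng/ml IFN-beta and treated with compounds (8-point, 1:5, top 46 uM final) for 24 h at 37 C; HiBiT lytic luminescence read.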

Assay [6] concerns the target Protein phosphatase 1D (Homo sapiens) (UniProt O15297). In words: RapidFire Mass Spectrometry qHTS Assay for Modulators of WT P53-Induced Phosphatase 1 (WIP1) (AID 1347424).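 Further: amount of dephosphorylated VEPPL-S-QETFS peptide product formed by WIP1; series mostly up to about 63 µM.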 An outline of the steps:
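10 nM WIP1 preincubated with compounds 1 hr at room temperature in pH 7.5 Tris buffer with 30 mM MgCl2, 1 mM TCEP; 2 uM VEPPL-pS-QETFS phosphopeptide for 5 min, formic acid quench; dephosphorylated product quantified by RapidFire MS against labelled standard.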

The target is the same in assay [7]. In words: Rhodamine-PBP qHTS Assay for Modulators of WT P53-Induced Phosphatase 1 (WIP1) (AID 1347425). The method, boiled down: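 5 nM WIP1 + 10 uM Rh-PBP, 50 mM Tris pH 7.5, 30 mM MgCl2, 1 mM TCEP, 0.1 mM EGTA, BSA; cpds pinned, 1 hr RT; + 10 uM phosphopeptide; fluorescence 1-min reads x 11 min; delta = f1 - f0.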
The nature of assay [8]: qHTS for inhibitors of adenylyl cyclases using a fission yeast platform: a pilot screen against the NCATS LOPAC library (AID 1347410). The method, boiled down: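 S. pombe CHP2027 (AC9-GNAS-PDE4D2) carrying a PKA-repressed fbp1-GFP reporter was exposed to LOPAC compounds (final up to 57 µM) for 18 h at 30C in the dark, in EMM with histidine, lysine and uracil; GFP gain-of-signal read by laser scanning cytometry.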

Assay [9] can be described thus: qHTS to identify inhibitors of the type 1 interferon - major histocompatibility complex class I in skeletal muscle: primary screen against the NCATS Mechanism Interrogation Plate v5.0 (MIPE) Libary (AID 1347411). Further: nearly all actives have a fitted effect of over 65% in size. An outline of the steps:
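Immortalized human C25cl48 myoblasts with HiBit knocked into endogenous HLA-B*08:01 were stimulated with 4.0 ng/ml IFN-beta and exposed to compounds (11-point 1:3 titration, top 46 uM final) for 24 hrs at 37 C; HiBiT lytic luminescence measured.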

Records with an inconclusive call do not appear. The source made the active and inactive calls. The call rests on the fitted dose curve; in most records, active means well fitted curve in the direction sought with a large enough effect; inconclusive means small, poorly fitted or top-dose-only effect, or another doubt; inactive means no such curve, though single readings can be large; an effect the other way counts as inactive or inconclusive.

Sequence of Single-stranded DNA cytosine deaminase (Homo sapiens) (Q9GZX7 whole entry, looked up): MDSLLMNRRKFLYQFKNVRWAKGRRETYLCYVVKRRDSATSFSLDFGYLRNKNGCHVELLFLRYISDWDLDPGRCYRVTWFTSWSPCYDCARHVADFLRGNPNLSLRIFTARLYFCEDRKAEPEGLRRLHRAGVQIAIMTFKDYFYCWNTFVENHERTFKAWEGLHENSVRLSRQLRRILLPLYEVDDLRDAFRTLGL
Sequence of Protein phosphatase 1D (Homo sapiens) (O15297 whole entry, looked up): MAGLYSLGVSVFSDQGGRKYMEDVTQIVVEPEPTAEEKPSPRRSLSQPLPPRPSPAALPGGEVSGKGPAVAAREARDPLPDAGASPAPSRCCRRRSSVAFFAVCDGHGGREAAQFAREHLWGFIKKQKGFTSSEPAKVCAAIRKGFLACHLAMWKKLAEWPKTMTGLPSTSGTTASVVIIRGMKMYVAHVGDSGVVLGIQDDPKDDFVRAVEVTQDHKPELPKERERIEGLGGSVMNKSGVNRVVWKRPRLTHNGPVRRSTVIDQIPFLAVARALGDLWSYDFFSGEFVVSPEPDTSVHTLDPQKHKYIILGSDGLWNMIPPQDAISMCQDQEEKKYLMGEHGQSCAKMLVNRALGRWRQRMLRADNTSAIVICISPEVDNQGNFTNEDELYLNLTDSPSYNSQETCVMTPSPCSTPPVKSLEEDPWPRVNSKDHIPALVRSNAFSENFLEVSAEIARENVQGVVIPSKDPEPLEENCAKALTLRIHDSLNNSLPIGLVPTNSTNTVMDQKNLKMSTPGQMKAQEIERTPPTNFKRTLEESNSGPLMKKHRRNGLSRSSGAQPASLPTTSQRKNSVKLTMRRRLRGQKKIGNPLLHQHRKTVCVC

In the case of `COC(=O)c1c(C)[nH]c(C)c1C(=O)c1ccccc1Cc1ccccc1`, the Potency entry in assay [1], in assay [2], in assay [3] and in assay [4] was “inactive” in each case.

Turning to `Oc1c(Br)cc(Br)c2cccnc12`, the Potency result in [5] and in assay [6] was “inactive” in each case. Besides, in [7], the outcome was inactive.

Consider `NC(N)=NC(=O)c1nc(Cl)c(N2CCCCCC2)nc1N`, for which the Potency entry in [1], in assay [2] and in [4] was “inactive” in each case. In [8], the molecule was classed as inactive.

For `CC(=O)N[C@H](C(=O)O)C(C)(C)SN=O`, the Potency entry in assay [1], in [2], in assay [3] and in assay [4] was “inactive” each time.

As for `Nc1nc(SCc2ccc([N+](=O)[O-])cc2)c2ncn([C@@H]3O[C@H](CO)[C@@H](O)[C@H]3O)c2n1`, the Potency entry in assay [1], in assay [3] and in [4] was “inactive” each time. In addition, the outcome in [8] was inactive.

With `C[N+]1(C)[C@@H]2CC(OC(=O)[C@H](CO)c3ccccc3)C[C@H]1[C@@H]1O[C@@H]12` (some centres not stated), the Potency result in [5], in assay [9], in [6] and in assay [4] was “inactive” each time. Also, the molecule was classed as inactive in [7].

On to `NO`, for which the Potency entry in assay [1], in assay [3] and in assay [4] was “inactive” throughout. For the same molecule, in assay [8], the molecule was classed as inactive.

On to `N#C/C(=C\c1ccc(-c2cc(Cl)ccc2Cl)o1)C(=O)Nc1cccc2ncccc12`, for which the Potency in assay [1] is 14.1 µM (active). For the same molecule, the molecule was called inactive in assay [8]. Besides, the Potency entry in assay [2] and in assay [4] was “inactive” throughout.

Regarding `O=P(O)(O)C(Cl)(Cl)P(=O)(O)O`, the Potency result in [1], in assay [2], in [3] and in assay [4] was “inactive” in each case.

For `Clc1ccc(N2CCN(Cc3c[nH]c4ncccc34)CC2)cc1`, the Potency result in [1], in assay [2] and in [4] was “inactive” throughout. In addition, the call in assay [8] was inactive.

With `N.N.N.N.N.N.N.N.N.N.N.N.N.N.O.O.[Ru+4].[Ru+5].[Ru+5]`, the Potency result in [1] and in [4] was “inactive” each time. Further, the Potency in [2] is 39.8 µM (active).

As to `Cn1cc(C2=C(c3ccc(Cl)cc3Cl)C(=O)NC2=O)c2ccccc21`, the Potency result in assay [1], in [2] and in assay [4] was “inactive” each time.

For `C#C[C@]1(O)CC[C@H]2[C@@H]3CCc4cc(O)ccc4[C@H]3CC[C@@]21C`, the Potency entry in assay [5] and in assay [6] was “inactive” in each case. Besides, the molecule was called inactive in assay [7].

Take `NCCCS(=O)(=O)O`: the Potency result in assay [1], in assay [3] and in assay [4] was “inactive” throughout. In addition, in assay [8], the molecule was called inactive.

In the case of `CC(C)CC(NP(=O)(O)O[C@@H]1O[C@@H](C)[C@H](O)[C@@H](O)[C@H]1O)C(=O)NC(Cc1c[nH]c2ccccc12)C(=O)O` (some centres not stated), the Potency entry in assay [1], in assay [3] and in assay [4] was “inactive” throughout. Further, in assay [8], the outcome was inactive.

Take `NC(=S)c1ccc[n+]([C@@H]2O[C@@H](COP(=O)([O-])OP(=O)(O)OC[C@H]3O[C@@H](n4cnc5c(N)ncnc54)[C@H](OP(=O)(O)O)[C@@H]3O)C(O)C2O)c1` (some centres not stated): the Potency entry in [1], in assay [3] and in assay [4] was “inactive” each time. Further, the outcome in [8] was inactive.

With `CNC(=O)[C@H]1O[C@@H](n2cnc3c(NCc4ccc(N)cc4)ncnc32)[C@H](O)[C@@H]1O`, the Potency entry in assay [1], in assay [2] and in assay [4] was “inactive” each time.

For the molecule `CCOc1ccc2nc(S(N)(=O)=O)sc2c1`, the Potency entry in assay [5], in assay [6] and in assay [4] was “inactive” throughout. In addition, the molecule was called inactive in assay [7].

On to `NC(=O)C(c1ccccc1)(c1ccccc1)[C@@H]1CCN(CCc2ccc3c(c2)CCO3)C1`, for which the Potency entry in assay [5], in [6] and in [4] was “inactive” each time. Also, in assay [7], the molecule was called inactive.

Source of the values: PubChem BioAssay (NCATS).
